Results taken from the supplement of paper PMC8975748.
Where a name gives a salt, the structure may show the parent alone.

system: Saccharomyces cerevisiae BY4741 SeMeCo community; test: z-score of subpopulation abundance vs DMSO median, subpopulation auxotrophic for HUM; higher = larger share of this subpopulation than in DMSO controls; conditions: 10 µM; 24 h; SM minimal medium; subpopulation (auxotrophy): HUM
Procedure: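 Fluorescent four-plasmid SeMeCo (self-establishing metabolically cooperating S. cerevisiae BY4741 community; plasmids pH-mRuby2, pL-mWasabi, pU-eCFP, pM-TagRFP657) was grown 24 h in minimal SM medium with each Selleck FDA-approved drug at 10 µM in 384-well plates. Cells were fixed and imaged by high-content confocal microscopy. For each auxotrophic subpopulation (and the prototroph), a z-score gives the deviation from the DMSO vehicle-control population median.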

SMILES	z-score of subpopulation abundance
CN[C@H]1C(=O)N[C@@H]2Cc3ccc(cc3)Oc3cc4cc(c3O[C@@H]3O[C@H](C(=O)O)[C@@H](O)[C@H](O)[C@H]3NC(=O)CCCCCCCCC(C)C)Oc3ccc(cc3Cl)[C@@H](O)[C@@H]3NC(=O)[C@H](NC(=O)[C@@H]4NC(=O)[C@@H](NC2=O)c2cc(cc(O)c2Cl)Oc2cc1ccc2O)c1ccc(O)c(c1)-c1c(O[C@H]2O[C@H](CO)[C@@H](O)[C@H](O)[C@@H]2O)cc(O)cc1[C@@H](C(=O)NCCCN(C)C)NC3=O [Dalbavancin]	1.97
COc1ccc(CN2CCN(C(c3ccc(F)cc3)c3ccc(F)cc3)CC2)c(OC)c1OC [Lomerizine 2HCl]	-0.52
c1ccc(C2CN3CCSC3=N2)cc1 (stereo not given) [Tetramisole HCl]	-0.09
CC1=C(C(=O)O)N2C(=O)[C@@H](NC(=O)[C@H](N)C3=CCC=CC3)[C@H]2SC1 [Cefradine]	-0.79
Cc1c(OCC(F)(F)F)ccnc1C[S@@+]([O-])c1nc2ccccc2[nH]1 [Dexlansoprazole]	-0.66
CCN1CCN(c2cc3c(cc2F)c(=O)c(C(=O)O)cn3C2CC2)CC1 [Enrofloxacin]	0.02
CCC1=C(C)CN(C(=O)NCCc2ccc(S(=O)(=O)NC(=O)N[C@H]3CC[C@H](C)CC3)cc2)C1=O [Glimepiride]	0.42
CN1[C@@H]2CC[C@H]1C[C@@H](OC(c1ccccc1)c1ccccc1)C2 [Benztropine mesylate]	-0.47
COCCOC(=O)C1=C(C)NC(C)=C(C(=O)OC(C)C)C1c1cccc([N+](=O)[O-])c1 (stereo not given) [Nimodipine]	-0.42
CC(C)COCC(CN(Cc1ccccc1)c1ccccc1)N1CCCC1 (stereo not given) [Bepridil hydrochloride]	1.35
CC1=Nc2ccc(Cl)cc2S(=O)(=O)N1 [Diazoxide]	-0.41
Cc1nc(NC(=O)N2CCC[C@H]2C(N)=O)sc1-c1ccnc(C(C)(C)C(F)(F)F)c1 [Alpelisib (BYL719)]	0.48
CCOc1cc(NC(C)=O)ccc1C(=O)OC [Ethopabate]	-0.22
COc1ccc(NS(=O)(=O)c2ccc(N)cc2)nn1 [Sulfamethoxypyridazine]	-0.17
C[C@@H](O)[C@H]1C(=O)N2C(C(=O)O)=C(SCCNC=N)C[C@H]12 [Imipenem]	0.59
CCCN1CCCC[C@H]1C(=O)Nc1c(C)cccc1C [Ropivacaine]	-0.48
CS(=O)(=O)c1ccc(C2=C(c3ccccc3)C(=O)OC2)cc1 [Rofecoxib]	0.77
O=c1[nH]cc(F)c(=O)[nH]1 [Fluorouracil (5-Fluoracil, 5-FU)]	12.3
COc1cc(O)c(C(=O)Nc2nc(C(=O)NCCN(C(C)C)C(C)C)cs2)cc1OC [Acotiamide]	0.93
C[C@]12CCC(=O)C=C1[C@@H]1C[C@@H]1[C@H]1[C@@H]3[C@@H]4C[C@@H]4[C@@]4(CCC(=O)O4)[C@@]3(C)CC[C@@H]12 [Drospirenone]	-0.41

SMILES	z-score of subpopulation abundance
CN1CCC[C@@H]1Cc1c[nH]c2ccc(CCS(=O)(=O)c3ccccc3)cc12 [Eletriptan HBr]	-0.47
C#C[C@]1(O)CC[C@H]2[C@@H]3CCc4cc(OC)ccc4[C@H]3CC[C@@]21C [Mestranol]	-0.58
C[C@]12CCC3=C4CCC(=O)C=C4CC[C@H]3[C@@H]1CC[C@@]2(O)CC#N [Dienogest]	-0.51
Clc1ccc(C(Cn2ccnc2)OCc2csc3c(Cl)cccc23)c(Cl)c1 (stereo not given) [Sertaconazole nitrate]	3.4
COc1nc2ccc(Br)cc2cc1[C@@H](c1ccccc1)[C@@](O)(CCN(C)C)c1cccc2ccccc12 [Bedaquiline fumarate]	1.74
CC[C@H]1OC(=O)[C@H](C)[C@@H](O[C@H]2C[C@@](C)(OC)[C@@H](O)[C@H](C)O2)[C@H](C)[C@@H](O[C@@H]2O[C@H](C)C[C@H](N(C)C)[C@H]2O)[C@](C)(O)C[C@@H](C)CN(C)[C@H](C)[C@@H](O)[C@]1(C)O [Azithromycin]	0.11
CC[C@@H]1C(=O)OC[C@@H]1Cc1cncn1C [Pilocarpine HCl]	-1.4
C[C@H]1COc2c(N3CCN(C)CC3)c(F)cc3c(=O)c(C(=O)O)cn1c23 [Levofloxacin hydrate]	0.55
CN1CCN(CC(=O)N2c3ccccc3C(=O)Nc3cccnc32)CC1 [Pirenzepine dihydrochloride]	-0.75
C[N+]1(C)CCC(OC(=O)C(O)(c2ccccc2)C2CCCC2)C1 (stereo not given) [Glycopyrrolate]	0.23
C[C@@H]1[C@H](O)[C@@H](C)/C=C/C=C/C=C/C=C/C=C/C=C/C=C/[C@H](O[C@@H]2O[C@H](C)[C@@H](O)[C@H](N)[C@@H]2O)C[C@@H]2O[C@](O)(C[C@@H](O)C[C@@H](O)[C@H](O)CC[C@@H](O)C[C@@H](O)CC(=O)O[C@H]1C)C[C@H](O)[C@H]2C(=O)O [Amphotericin B]	75.7
N[C@@H]1CONC1=O [D-Cycloserine]	0.3
C[C@@H](O)[C@H]1C(=O)N2C(C(=O)O)=C(S[C@@H]3CN[C@H](C(=O)N(C)C)C3)[C@H](C)[C@H]12 [Meropenem]	0.12
CN1CCN(c2cc3c(cc2F)c(=O)c(C(=O)O)cn3-c2ccc(F)cc2)CC1 [Difloxacin hydrochloride]	-0.72
c1cnc2cc3c(cc2n1)[C@@H]1CNC[C@H]3C1 [Varenicline Tartrate]	-0.72
CC(C)C(=O)c1c(C(C)C)nn2ccccc12 [Ibudilast]	-0.38
CCS(=O)(=O)CCn1c([N+](=O)[O-])cnc1C [Tinidazole]	-0.47
CCCCCCCCN=C(N)NC(N)=NCc1ccc(Cl)c(Cl)c1 [Olanexidine Hydrochloride semihydrate]	34.7
N#CC(c1ccc(Cl)cc1)c1c(Cl)cc(-n2ncc(=O)[nH]c2=O)cc1Cl (stereo not given) [Diclazuril]	-0.94
COc1ccc2[nH]c([S@@+]([O-])Cc3ncc(C)c(OC)c3C)nc2c1 [NEXIUM (esomeprazole magnesium)]	-0.41
